Reference: the supplement of paper PMC10849652
Targets with a hit are over-represented here; the source holds about 7,900 in all. About 0.6% of all pairs of compound and target were hits. Values without a mark were called inactive.

Legend:
Test in all cases: log2 fold change, soluble protein after heating vs DMSO (PISA); higher = thermal stabilisation; K562 cells, 10 uM, 30 min; active = over 0.2 and 3.5 SD of the protein, either way, in both replicates (recomputed)
[1] = compound: COC1=CC=C(C=C1)CN2C=CC3=C2C=C(C=C3)C(=O)NO
Summary of the method: (§1)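 K562 cells (2×10^6 cells/mL) were treated with 10 μM compound for 30 min, and aliquots were heated for 3 min over 48°C-58°C. Pooled aliquots were extracted in PBS with 0.5% NP-40 at 4°C, and the supernatant after 21,000xg for 90 min was measured by TMTpro 16plex LC-MS/MS with channel sums equalised. Reported thermal stability, relative to control samples and from duplicates, is a log2 fold change.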

filanesib = compound: CON(C)C(=O)N1N=C(c2cc(F)ccc2F)S[C@@]1(CCCN)c1ccccc1 [filanesib]
Summary of the method: as §1

zotarolimus = compound: CO[C@H]1C[C@@H]2CC[C@@H](C)[C@@](O)(O2)C(=O)C(=O)N2CCCC[C@H]2C(=O)O[C@H]([C@H](C)C[C@@H]2CC[C@H](n3cnnn3)[C@H](OC)C2)CC(=O)[C@H](C)/C=C(\C)[C@@H](O)[C@@H](OC)C(=O)[C@H](C)C[C@H](C)/C=C/C=C/C=C/1C [zotarolimus]
Summary of the method: as §1

idasanutlin = compound: COc1cc(C(=O)O)ccc1NC(=O)[C@@H]1N[C@@H](CC(C)(C)C)[C@](C#N)(c2ccc(Cl)cc2F)[C@H]1c1cccc(Cl)c1F [idasanutlin]
Summary of the method: as §1

alisertib = compound: COc1cc(Nc2ncc3c(n2)-c2ccc(Cl)cc2C(c2c(F)cccc2OC)=NC3)ccc1C(=O)O [alisertib]
Summary of the method: as §1

[2] = compound: COc1cc2nc(-c3cc(F)ccc3O)nc(N[C@@H]3CNC[C@H]3C(C)(C)O)c2cc1OC
Summary of the method: as §1

gefitinib = compound: COc1cc2ncnc(Nc3ccc(F)c(Cl)c3)c2cc1OCCCN1CCOCC1 [gefitinib]
Summary of the method: as §1

[3] = compound: COc1cccc2cc(-c3nc([C@H]4CC[C@H](C(=O)O)CC4)n4ncnc(N)c34)[nH]c12
Summary of the method: as §1

lapatinib = compound: CS(=O)(=O)CCNCc1ccc(-c2ccc3ncnc(Nc4ccc(OCc5cccc(F)c5)c(Cl)c4)c3c2)o1 [lapatinib]
Summary of the method: as §1

pictilisib = compound: CS(=O)(=O)N1CCN(Cc2cc3nc(-c4cccc5[nH]ncc45)nc(N4CCOCC4)c3s2)CC1 [pictilisib]
Summary of the method: as §1

[4] = compound: CS(=O)(=O)c1ccc(-c2cnc(N)c(C(=O)Nc3ccccc3)n2)cc1
Summary of the method: as §1

crizotinib = compound: C[C@@H](Oc1cc(-c2cnn(C3CCNCC3)c2)cnc1N)c1c(Cl)ccc(F)c1Cl [crizotinib]
Summary of the method: as §1

[5] = compound: C[C@@H]1COCCN1C2=NC(=NC(=C2)C3(CC3)S(=O)(=O)C)C4=C5C=CNC5=CC=C4
Summary of the method: as §1

[6] = compound: C[C@H](C1=CC=C(C=C1)C(=O)NC2=C3C=CNC3=NC=C2)N
Summary of the method: as §1

duvelisib = compound: C[C@H](Nc1ncnc2nc[nH]c12)c1cc2cccc(Cl)c2c(=O)n1-c1ccccc1 [duvelisib]
Summary of the method: as §1

gandotinib = compound: Cc1cc(Nc2cc(CN3CCOCC3)c3nc(C)c(Cc4ccc(Cl)cc4F)n3n2)n[nH]1 [gandotinib]
Summary of the method: as §1

tozasertib = compound: Cc1cc(Nc2cc(N3CCN(C)CC3)nc(Sc3ccc(NC(=O)C4CC4)cc3)n2)n[nH]1 [tozasertib]
Summary of the method: as §1

[7] = compound: Cc1cc(SCc2sc(-c3ccc(C(F)(F)F)cc3)nc2C)ccc1OCC(=O)O
Summary of the method: as §1

doramapimod = compound: Cc1ccc(-n2nc(C(C)(C)C)cc2NC(=O)Nc2ccc(OCCN3CCOCC3)c3ccccc23)cc1 [doramapimod]
Summary of the method: as §1

ispinesib = compound: Cc1ccc(C(=O)N(CCCN)[C@@H](c2nc3cc(Cl)ccc3c(=O)n2Cc2ccccc2)C(C)C)cc1 [ispinesib]
Summary of the method: as §1

Sequence of UniProt Q8N543 (Q8N543 whole entry, looked up): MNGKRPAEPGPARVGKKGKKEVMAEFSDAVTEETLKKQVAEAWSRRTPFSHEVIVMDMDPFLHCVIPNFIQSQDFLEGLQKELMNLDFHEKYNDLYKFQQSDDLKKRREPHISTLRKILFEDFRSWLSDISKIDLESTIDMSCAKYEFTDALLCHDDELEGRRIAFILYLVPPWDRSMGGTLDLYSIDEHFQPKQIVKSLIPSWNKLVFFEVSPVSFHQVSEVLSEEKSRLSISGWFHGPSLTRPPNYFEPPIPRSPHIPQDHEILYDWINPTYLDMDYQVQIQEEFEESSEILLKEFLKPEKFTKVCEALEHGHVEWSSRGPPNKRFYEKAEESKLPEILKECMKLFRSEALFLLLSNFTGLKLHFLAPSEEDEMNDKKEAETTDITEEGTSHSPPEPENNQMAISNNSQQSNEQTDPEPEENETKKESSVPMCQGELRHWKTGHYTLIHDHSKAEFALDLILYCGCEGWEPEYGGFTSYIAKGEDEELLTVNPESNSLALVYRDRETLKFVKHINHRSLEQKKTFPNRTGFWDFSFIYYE
Sequence of UniProt Q99747 (Q99747 whole entry, looked up): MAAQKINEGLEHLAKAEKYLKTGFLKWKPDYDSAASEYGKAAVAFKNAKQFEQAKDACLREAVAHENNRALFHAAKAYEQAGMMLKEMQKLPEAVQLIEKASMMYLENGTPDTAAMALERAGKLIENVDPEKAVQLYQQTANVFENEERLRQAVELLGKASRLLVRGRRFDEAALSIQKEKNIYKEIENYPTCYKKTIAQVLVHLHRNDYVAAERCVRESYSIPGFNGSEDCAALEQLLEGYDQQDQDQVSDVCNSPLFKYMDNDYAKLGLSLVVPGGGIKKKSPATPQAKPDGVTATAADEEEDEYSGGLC
Sequence of UniProt Q96IV0 (Q96IV0 whole entry, looked up): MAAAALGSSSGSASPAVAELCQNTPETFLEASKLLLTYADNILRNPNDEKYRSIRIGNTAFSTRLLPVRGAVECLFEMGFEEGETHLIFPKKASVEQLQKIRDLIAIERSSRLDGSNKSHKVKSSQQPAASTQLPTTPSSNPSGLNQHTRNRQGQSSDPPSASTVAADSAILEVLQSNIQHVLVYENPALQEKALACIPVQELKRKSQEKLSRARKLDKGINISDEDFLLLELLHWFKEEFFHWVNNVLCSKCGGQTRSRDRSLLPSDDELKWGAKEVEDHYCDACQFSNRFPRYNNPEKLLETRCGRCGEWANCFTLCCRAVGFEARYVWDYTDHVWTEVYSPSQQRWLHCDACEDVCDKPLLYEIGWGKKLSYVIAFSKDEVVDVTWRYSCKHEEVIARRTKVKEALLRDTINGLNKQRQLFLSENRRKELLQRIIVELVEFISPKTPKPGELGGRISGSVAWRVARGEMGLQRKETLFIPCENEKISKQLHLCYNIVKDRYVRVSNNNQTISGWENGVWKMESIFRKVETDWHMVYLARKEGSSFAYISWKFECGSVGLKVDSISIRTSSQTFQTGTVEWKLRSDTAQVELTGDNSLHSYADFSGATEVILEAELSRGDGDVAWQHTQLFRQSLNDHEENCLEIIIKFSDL
Sequence of UniProt Q9NR45 (Q9NR45 whole entry, looked up): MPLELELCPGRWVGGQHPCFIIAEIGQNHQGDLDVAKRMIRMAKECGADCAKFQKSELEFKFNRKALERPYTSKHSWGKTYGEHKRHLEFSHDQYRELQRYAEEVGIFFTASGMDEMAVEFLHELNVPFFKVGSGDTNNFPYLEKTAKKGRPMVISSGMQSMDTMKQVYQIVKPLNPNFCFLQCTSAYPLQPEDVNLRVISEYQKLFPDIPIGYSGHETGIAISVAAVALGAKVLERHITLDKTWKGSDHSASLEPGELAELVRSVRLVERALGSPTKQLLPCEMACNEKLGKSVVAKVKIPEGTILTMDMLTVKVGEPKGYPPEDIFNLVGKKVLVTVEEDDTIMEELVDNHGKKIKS
Sequence of UniProt O14524 (O14524 whole entry, looked up): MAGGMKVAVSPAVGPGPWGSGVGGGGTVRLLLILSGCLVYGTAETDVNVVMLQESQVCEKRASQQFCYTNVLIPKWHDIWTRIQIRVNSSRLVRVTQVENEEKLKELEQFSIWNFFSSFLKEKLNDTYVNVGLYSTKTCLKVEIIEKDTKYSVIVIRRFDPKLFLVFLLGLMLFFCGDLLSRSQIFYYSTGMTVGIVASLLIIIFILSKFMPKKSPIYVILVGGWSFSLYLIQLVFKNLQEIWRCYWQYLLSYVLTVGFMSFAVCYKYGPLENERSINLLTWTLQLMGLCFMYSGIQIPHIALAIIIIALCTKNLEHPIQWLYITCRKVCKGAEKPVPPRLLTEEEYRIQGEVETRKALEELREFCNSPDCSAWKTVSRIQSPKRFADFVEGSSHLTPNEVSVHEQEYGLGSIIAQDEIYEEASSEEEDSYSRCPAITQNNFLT
Sequence of UniProt Q9BRP4 (Q9BRP4 whole entry, looked up): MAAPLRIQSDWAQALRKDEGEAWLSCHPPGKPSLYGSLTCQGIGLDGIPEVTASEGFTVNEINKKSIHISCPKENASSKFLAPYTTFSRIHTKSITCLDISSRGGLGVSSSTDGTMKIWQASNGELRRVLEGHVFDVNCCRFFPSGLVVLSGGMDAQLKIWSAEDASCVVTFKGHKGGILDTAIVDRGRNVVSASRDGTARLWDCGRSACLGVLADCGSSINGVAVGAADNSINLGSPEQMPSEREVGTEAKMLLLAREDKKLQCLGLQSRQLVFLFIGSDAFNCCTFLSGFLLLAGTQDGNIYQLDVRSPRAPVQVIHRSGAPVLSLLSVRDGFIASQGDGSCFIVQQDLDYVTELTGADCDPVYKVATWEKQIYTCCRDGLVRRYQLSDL
Sequence of UniProt P00846 (P00846 whole entry, looked up): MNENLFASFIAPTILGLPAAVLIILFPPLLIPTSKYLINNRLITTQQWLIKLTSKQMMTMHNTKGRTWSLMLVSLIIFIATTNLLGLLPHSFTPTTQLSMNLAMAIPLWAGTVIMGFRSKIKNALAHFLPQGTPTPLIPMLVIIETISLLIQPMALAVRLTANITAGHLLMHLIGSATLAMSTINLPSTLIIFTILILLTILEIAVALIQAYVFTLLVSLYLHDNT
Sequence of UniProt Q92692 (Q92692 whole entry, looked up): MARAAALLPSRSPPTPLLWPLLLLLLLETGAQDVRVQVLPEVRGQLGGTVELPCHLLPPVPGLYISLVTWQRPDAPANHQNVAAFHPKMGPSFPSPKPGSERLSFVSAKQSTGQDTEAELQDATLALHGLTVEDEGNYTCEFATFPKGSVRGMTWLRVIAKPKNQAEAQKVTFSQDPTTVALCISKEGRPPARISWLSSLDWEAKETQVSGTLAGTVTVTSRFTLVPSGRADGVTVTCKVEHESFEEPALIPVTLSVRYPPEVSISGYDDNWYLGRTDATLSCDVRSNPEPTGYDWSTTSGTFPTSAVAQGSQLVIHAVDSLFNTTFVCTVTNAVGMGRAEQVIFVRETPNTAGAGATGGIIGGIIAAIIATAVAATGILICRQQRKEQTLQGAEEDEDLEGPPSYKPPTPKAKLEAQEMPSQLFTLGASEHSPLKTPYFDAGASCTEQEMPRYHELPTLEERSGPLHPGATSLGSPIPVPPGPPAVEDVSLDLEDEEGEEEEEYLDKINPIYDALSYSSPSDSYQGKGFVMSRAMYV
Sequence of UniProt Q9BZF1 (Q9BZF1 whole entry, looked up): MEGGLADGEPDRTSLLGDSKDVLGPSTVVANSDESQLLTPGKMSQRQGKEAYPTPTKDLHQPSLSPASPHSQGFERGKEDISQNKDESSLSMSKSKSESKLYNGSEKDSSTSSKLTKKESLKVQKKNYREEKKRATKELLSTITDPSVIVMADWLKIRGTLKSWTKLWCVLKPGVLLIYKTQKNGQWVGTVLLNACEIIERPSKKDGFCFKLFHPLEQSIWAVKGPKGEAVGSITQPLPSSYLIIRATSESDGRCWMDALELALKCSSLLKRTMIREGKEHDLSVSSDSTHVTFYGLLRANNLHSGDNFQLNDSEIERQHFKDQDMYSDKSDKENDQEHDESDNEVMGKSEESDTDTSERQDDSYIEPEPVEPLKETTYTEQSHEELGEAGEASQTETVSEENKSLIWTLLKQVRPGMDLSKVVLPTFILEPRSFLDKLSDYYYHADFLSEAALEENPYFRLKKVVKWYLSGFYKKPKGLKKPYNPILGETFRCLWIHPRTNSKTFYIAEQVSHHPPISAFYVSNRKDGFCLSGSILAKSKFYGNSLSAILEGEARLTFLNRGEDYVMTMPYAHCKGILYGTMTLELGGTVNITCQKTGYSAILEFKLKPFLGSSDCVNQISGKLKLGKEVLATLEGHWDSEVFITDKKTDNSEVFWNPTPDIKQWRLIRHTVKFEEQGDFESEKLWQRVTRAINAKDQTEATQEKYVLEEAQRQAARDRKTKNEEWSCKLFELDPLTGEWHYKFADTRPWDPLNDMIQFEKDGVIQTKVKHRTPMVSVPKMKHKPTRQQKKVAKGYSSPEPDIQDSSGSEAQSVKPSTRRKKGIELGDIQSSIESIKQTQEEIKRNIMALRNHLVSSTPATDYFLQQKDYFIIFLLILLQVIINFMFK
Sequence of UniProt Q9HBL8 (Q9HBL8 whole entry, looked up): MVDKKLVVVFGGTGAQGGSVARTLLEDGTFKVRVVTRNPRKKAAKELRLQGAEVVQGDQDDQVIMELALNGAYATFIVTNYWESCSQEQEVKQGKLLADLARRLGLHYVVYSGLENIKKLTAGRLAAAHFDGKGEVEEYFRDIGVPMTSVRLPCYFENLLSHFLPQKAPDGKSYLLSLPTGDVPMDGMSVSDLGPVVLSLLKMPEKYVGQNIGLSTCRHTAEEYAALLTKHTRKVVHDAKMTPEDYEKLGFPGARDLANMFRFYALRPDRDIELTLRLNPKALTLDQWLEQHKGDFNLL

Row | Target | log2 fold change [1] | log2 fold change (filanesib) | log2 fold change (zotarolimus) | log2 fold change (idasanutlin) | log2 fold change (alisertib) | log2 fold change [2] | log2 fold change (gefitinib) | log2 fold change [3] | log2 fold change (lapatinib) | log2 fold change (pictilisib) | log2 fold change [4] | log2 fold change (crizotinib) | log2 fold change [5] | log2 fold change [6] | log2 fold change (duvelisib) | log2 fold change (gandotinib) | log2 fold change (tozasertib) | log2 fold change [7] | log2 fold change (doramapimod) | log2 fold change (ispinesib)
1 | NELFB isoform 2 (UniProt Q8WX92) | 0.01 | 0.046 | 0.019 | -0.026 | -0.007 | 0.085 | -0.006 | -0.02 | -0.029 | 0.141 | 0.059 | 0.019 | 0.087 | -0.08 | 0.088 | -0.093 | 0.033 | 0.086 | -0.087 | 0.042
2 | NFATC2 (UniProt Q13469) | 0.015 | 0.161 | -0.084 | 0.058 | 0.147 | -0.036 | 0.031 | -0.152 | -0.001 | -0.029 | 0 | -0.154 | -0.175 | 0 | 0.003 | 0.048 | 0.02 | 0.024 | 0.027 | -0.18
3 | MT-ATP6 (UniProt P00846) | -0.018 | -0.036 | -0.022 | -0.084 | -0.05 | 0.133 | 0.05 | 0.055 | -0.105 | 0.208 | 0.041 | 0.355 | 0.225 | 0.135 | 0.153 | 0.143 | 0.045 | -0.081 | -0.038 | 0.076
4 | OGFOD1 (UniProt Q8N543) | -0.294 (active) | -0.05 | -0.02 | -0.038 | -0.021 | 0.001 | 0.015 | 0.041 | -0.034 | 0.065 | 0.034 | -0.001 | 0.042 | 0.003 | 0.046 | -0.009 | -0.02 | -0.021 | -0.015 | -0.043
5 | NGLY1 (UniProt Q96IV0) | 0.02 | 0.043 | -0.012 | 0.112 | -0.064 | 0.047 | 0.076 | -0.128 | 0.03 | 0.045 | 0.017 | -0.079 | -0.01 | 0.093 | 0.028 | -0.043 | 0.048 | 0.032 | 0.001 | -0.059
6 | OSBPL8 (UniProt Q9BZF1) | 0.034 | 0.077 | -0.067 | -0.016 | -0.052 | -0.086 | 0.23 | -0.22 | 0.142 | -0.015 | 0.019 | -0.179 | -0.043 | 0.219 | -0.207 | -0.105 | 0.089 | 0.103 | 0.078 | -0.433
7 | NEMP1 (UniProt O14524) | -0.041 | -0.247 | -0.021 | 0.034 | -0.084 | -0.487 (active) | -0.021 | 0.006 | 0.001 | -0.02 | -0.058 | -0.121 | -0.035 | 0.011 | 0.013 | -0.1 | -0.004 | -0.014 | 0.032 | -0.354 (active)
8 | PAAF1 (UniProt Q9BRP4) | -0.013 | -0.082 | -0.008 | -0.026 | -0.062 | 0.026 | -0.002 | 0.047 | 0.027 | 0.048 | -0.003 | -0.003 | 0.078 | -0.071 | 0 | -0.035 | -0.042 | 0.018 | -0.022 | 0.047
9 | MRPS25 (UniProt P82663) | 0.066 | 0.029 | 0.053 | -0.185 | -0.038 | -0.055 | 0.058 | -0.046 | 0.08 | 0.063 | -0.018 | -0.082 | -0.103 | 0.165 | 0.009 | -0.109 | 0.017 | 0.121 | -0.083 | -0.438 (active)
10 | MRPS5 (UniProt P82675) | -0.06 | 0.078 | 0.091 | -0.37 (active) | 0.021 | 0.015 | -0.026 | 0.02 | 0.054 | -0.026 | 0.123 | -0.061 | 0.125 | 0.169 | 0.016 | -0.08 | -0.065 | 0.131 | 0.071 | -0.451 (active)
11 | MUL1 (UniProt Q969V5) | -0.044 | 0.042 | -0.064 | -0.052 | 0.069 | -0.05 | 0.017 | -0.08 | 0.006 | 0.006 | -0.023 | 0.038 | 0.078 | -0.006 | -0.042 | -0.018 | 0.083 | -0.02 | 0.056 | -0.01
12 | MRPS12 (UniProt O15235) | 0.018 | 0.074 | 0.039 | -0.162 | -0.03 | -0.088 | -0.078 | -0.062 | 0.082 | -0.177 | 0.046 | -0.075 | 0.015 | 0.311 | -0.058 | 0.063 | 0.011 | 0.022 | 0.003 | -0.65 (active)
13 | NMRAL1 (UniProt Q9HBL8) | 0.678 | -0.084 | 0.135 | -0.268 | -0.099 | 0.184 | 0.257 | 0.003 | -0.003 | 0.83 | 0.228 | 0.469 | 0.054 | 0.04 | 0.046 | -0.169 | -0.056 | -0.009 | 0.001 | -0.103
14 | NAPG (UniProt Q99747) | 0.046 | -0.046 | 0.052 | -0.001 | -0.005 | -0.066 | 0.025 | -0.089 | 0.029 | -0.008 | 0.045 | -0.029 | 0.045 | -0.098 | 0.054 | -0.046 | 0.126 | 0.143 | -0.05 | 0.025
15 | NANS (UniProt Q9NR45) | -0.11 | -0.115 | 0.017 | -0.045 | -0.008 | -0.017 | -0.057 | -0.017 | -0.005 | -0.018 | -0.074 | 0.026 | 0.052 | -0.098 | 0.02 | -0.03 | 0.043 | 0.001 | -0.006 | 0.074
16 | NECTIN2 (UniProt Q92692) | -0.028 | 0.027 | -0.042 | -0.003 | -0.084 | 0.011 | 0.06 | 0.014 | -0.01 | 0.021 | 0.004 | 0.121 | 0.082 | -0.148 | 0.062 | -0.036 | -0.048 | -0.038 | 0.015 | 0.113
